Assay outcomes as filed in PubChem BioAssay.
GLP-1R inv ag: inverse agonists of human GLP-1 receptor. 410,000 compounds, 1.6% hits. HEK293 GLP-1R CRE-luciferase, luminescence, 24 h; GLP-1R form is constitutively active. Potency, µM (highest dose often 38.3 µM), inactives show at the highest dose activity change, negative = inhibition, hits mostly inhibitors; note: % is set by controls: 0 for no effect and ±100 for the full control effect; nearly all actives have a fitted effect of over 55% in size
Target sequence (P43220 whole entry, looked up): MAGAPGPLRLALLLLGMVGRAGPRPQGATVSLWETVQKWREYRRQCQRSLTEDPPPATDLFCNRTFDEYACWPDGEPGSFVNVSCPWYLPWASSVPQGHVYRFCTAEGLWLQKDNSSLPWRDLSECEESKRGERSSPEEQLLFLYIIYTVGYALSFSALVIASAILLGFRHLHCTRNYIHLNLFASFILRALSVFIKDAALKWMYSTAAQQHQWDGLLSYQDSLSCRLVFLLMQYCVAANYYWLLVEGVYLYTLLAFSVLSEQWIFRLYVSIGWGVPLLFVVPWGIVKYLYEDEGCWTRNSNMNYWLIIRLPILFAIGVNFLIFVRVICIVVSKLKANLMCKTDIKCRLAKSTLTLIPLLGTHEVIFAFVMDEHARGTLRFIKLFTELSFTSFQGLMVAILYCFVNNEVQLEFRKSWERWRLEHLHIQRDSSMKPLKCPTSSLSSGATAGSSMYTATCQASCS
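qHTS in 1536-well format: reporter HEK293 cells expressing constitutive GLP-1R activity in DMEM + 10% Nu serum, 24 hr with compounds at 37 deg C, luminescence read after 12 min with detection reagent.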
GLP-1R agonist: GLP-1 receptor (human) agonism | P43220 | HEK293 GLP-1R CRE-luciferase, luminescence, 4-6 h; cells express a hypersensitive GLP-1R form | Potency, µM (doses to about 45.6 µM), without a hit: at the highest dose activation, usual class: activators | 380,000 compounds, 0.007% hits | AID 624172; note: % of control where 0% means no effect
HEK293 tox: cytotoxicity counter-screen for GLP-1 receptor inverse agonists; HEK293 cAMP-luciferase reporter cells, luminescence, 24 h; Potency, µM (highest dose often 38.3 µM), for the others: at the top dose activity change, negative = inhibition, usual class: inhibitors; 410,000 compounds, 0.13% hits;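 note: loss of luciferase light is scored as toxicity; % is set by controls: 0 for no effect and ±100 for the full control effect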
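A 23 nL compound transfer followed 12 hours of cell culture at 37 deg C; exposure then lasted 24 hr. Luciferase assay detection reagent was dispensed and plates read for luminescence after a 12 min room-temperature wait.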
ClpP mod: qHTS Assay for Activators of ClpP | ATP-dependent Clp protease proteolytic subunit (Bacillus subtilis (strain 168)), P80244 | purified B. subtilis ClpP, FRET peptide cleavage, 20 min | Potency, µM (doses to about 57.5 µM), for inactives: at the highest dose activity change, negative = active | 340,000 compounds, 1.9% hits | AID 651965, 2013; active = well fitted falling curve with a large enough effect; inconclusive = small, poorly fitted or top-dose-only effect; inactive = no such curve, though single readings can be large or run the other way; note: the source files actives as falling curves though it sought activators and does not explain the sign; nearly all actives have a fitted effect of over 65% in size
Target sequence (P80244 whole entry, looked up): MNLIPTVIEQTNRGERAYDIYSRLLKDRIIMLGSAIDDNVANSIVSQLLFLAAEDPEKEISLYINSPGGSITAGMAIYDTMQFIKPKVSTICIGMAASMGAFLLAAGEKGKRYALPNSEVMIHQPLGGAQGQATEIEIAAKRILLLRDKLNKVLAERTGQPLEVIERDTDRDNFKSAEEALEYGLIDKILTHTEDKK
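Purified B. subtilis ClpP, 10 microg/mL final in Tris/HCl pH8 with KCl, BSA, glycerol and Tween-20, cleaved an Abz/nitrotyrosine-quenched decapeptide. Fluorescence (ex 320, em 430) was read at 0 and 20 min at room temperature. Delta was normalized to 5.8 microM ADEP and DMSO/no-enzyme controls.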
* marks the source's active call; other numbers are inactive results; ? = inconclusive; nt = no result shown; ! = not confirmed by another sample; [ ] = dose if it differs, or a comment. An excerpt weighted towards active compounds, which were near 3.2% of everything screened. Unless noted, calls come from the whole dose curve; as a rule, active = well fitted curve in the direction sought with a large enough effect; inconclusive = small, poorly fitted or top-dose-only effect, or another doubt; inactive = no such curve, though single readings can be large; an effect the other way counts as inactive or inconclusive. Potency is the fitted concentration of half-maximal effect.

SMILES | GLP-1R inv ag | GLP-1R agonist | HEK293 tox | ClpP mod
CC(C)(Oc1ccc(Cl)cc1)C(=O)N(Cc1ccccc1)c1ccccn1 | 10µM* | -2% | 2% | -2%
O=C(NCc1ccccc1Cl)c1cnc(N2CCCCC2)c2ccccc12 | ? | nt | 8% | 32µM*
CCOC(=O)c1c(C)n(-c2ccccc2)c2ccc(O)c(CN(C)C)c12 | 8.9µM* | 8% | -9% | nt
COc1ccccc1OCC(O)Cn1c(=N)n(Cc2ccccc2)c2ccccc21 (centres undefined) | ? | 6% | ? | -6%
O=C(Cn1c(=O)n(Cc2ccc3c(c2)OCO3)c(=O)c2oc3ccccc3c21)Nc1ccc(F)cc1 | 1% | nt | -11% | ?
O=S(=O)(c1cccc(F)c1)N1CCc2sccc2C1c1ccc(OC(F)(F)F)cc1 (centres undefined) | 7.9µM* | -1% | -2% | 0%
Cc1noc(C)c1COC(=O)CCOc1ccccc1 | 4% | 2% | 7% | -1%
COc1ccc2[nH]c(=O)c(CN(C(=O)C3CCCO3)c3ccc(C)cc3)cc2c1 (centres undefined) | 5% | 6% | -15% | 28µM*
CCCCc1cc(=O)oc2cc(C)cc(OC(C)C(=O)NCC3CCC(C(=O)O)CC3)c12 (centres undefined) | 2% | 0% | 9% | 5%
CC(=O)c1cccc(Oc2cc(NN3CCCCC3)c([N+](=O)[O-])cc2[N+](=O)[O-])c1 | 10µM* | 18% | ? | 0%
Nc1[nH]n2c(=O)c3c(nc2c1N=Nc1ccc(Cl)cc1)CCCC3 | 15% | -29% | -2% | -1%
COc1ccc(N2CCN(S(=O)(=O)CCNC(=O)COc3cccc(OC)c3)CC2)cc1 | -6% | 1% | -4% | -10%
Cc1nn(-c2ccc(N3CCOCC3)nn2)c(C)c1CCC(=O)Nc1ccc(F)cc1F | -1% | nt | -4% | 1%
CC(C)CCNC(=O)c1cnc2sc(N3CCCCCC3)nn2c1=O | 11% | nt | 1% | 13µM*
N#Cc1nc(-c2cccs2)oc1NCC1CCCO1 (centres undefined) | 73% | -1% | -14% | 24%
CCN1C(C(=O)c2ccccc2)=C(OC(=O)c2ccccc2OC)c2ccccc2S1(=O)=O | 10µM* | nt | ? | -2%
CCCCNC(=O)c1ccc2c(c1)NC(=O)C(CS(=O)(=O)Cc1ccc(F)cc1Cl)N2 (centres undefined) | 10% | nt | 9% | 40µM*
Cc1c(C(=O)NCCc2ccc(Cl)cc2)sc2nc3n(c(=O)c12)CCCC3 | 2% | nt | -4% | -8%
COc1ccc(CCNS(=O)(=O)c2ccc(N3CCCCS3(=O)=O)cc2)cc1OC | -14% | nt | 0% | -1%
COc1ccc2cc(C(=O)N3CCN(Cc4ccc5c(c4)OCO5)CC3)[nH]c2c1 | ? | 1% | -6% | -6%
CNC(=O)c1cc2c(-c3ccccc3)nn(C)c2s1 | 52% | 20% | -2% | nt
Cc1ccc(Oc2ccc(S(=O)(=O)N3CCOCC3)cc2C(N)=O)c(-n2nc3ccccc3n2)c1 | -24% | 8% | -29% | 32µM*
COc1cccc(C(=O)N2c3cc(C)ccc3OCC2C(C)(C)C)c1 (centres undefined) | 11% | 1% | -2% | nt
CCc1ccc(NC(=O)CSc2nccn2-c2ccc(OC)cc2)cc1 | 10µM* | nt | -14% | 1%
CCCCCc1nc2sc3c(c2c(=O)n1NC(=O)c1ccc([N+](=O)[O-])cc1)CC(C)(C)OC3 | 10µM* | 1% | -10% | nt
SMILES | GLP-1R inv ag | GLP-1R agonist | HEK293 tox | ClpP mod
CCN(CC(=O)NC(=O)NCc1ccco1)Cc1nc2ccccc2c(=O)[nH]1 | -12% | 0% | 11µM* | -18%
Cc1cc(C)n(-c2nc3ccccc3[nH]c2=O)n1 | 18% | 24% | 16% | 28µM*
CCC(=O)N1CCc2cc(Br)cc(S(=O)(=O)CCC(=O)Nc3ccc(C)c(F)c3)c21 | 2% | nt | 7% | 1%
O=C(NCCc1ccccc1)C1CCCN(c2nc3ccccc3s2)C1 (centres undefined) | 10µM* | 8% | -7% | nt
O=C(CN(c1cc(C(F)(F)F)ccc1Cl)S(=O)(=O)c1ccccc1)NCCc1ccccc1 | ? | -13% | 5% | -2%
O=C1CCSc2ccc(S(=O)(=O)Nc3cccc(C(F)(F)F)c3)cc2N1 | ? | 2% | -1% | 1%
Cc1oc2c(CN3CCCC3)c(O)ccc2c(=O)c1-c1ccc(Br)cc1 | ? | 1% | ? | 14µM*
O=C(Nc1ccc2oc(Cc3ccc(Cl)cc3)nc2c1)c1cccnc1 | ? | 5% | -9% | 1%
O=S(=O)(Nc1cccc2ccccc12)N1CCCC1 | ? | 11% | 3% | 28µM*
CCOc1ccc(-c2nc(SCC(=O)NC3CCCC3)c(-c3ccccc3)[nH]2)cc1OC | ? | nt | -4% | -22%
COc1cc(Br)c(C2CC(=O)Nc3cc(OC)c(OC)c(OC)c32)cc1OC (centres undefined) | -26% | -3% | 0% | -3%
O=C(OCc1cccc(Cl)c1)c1cc(S(=O)(=O)N2CCCCC2)ccc1N1CCOCC1 | ? | 2% | 0% | -22%
COc1ccc(NS(=O)(=O)c2ccc(NC(=O)c3ccc(N(C)S(C)(=O)=O)cc3)cc2)c(OC)c1 | 6% | -8% | 4% | 25µM*
O=C(NCCc1ccc(Cl)cc1)Nc1ccc(F)cc1 | ? | 6% | 8% | nt
CC1CC(C)CN(c2oc(-c3ccccc3F)nc2C#N)C1 (centres undefined) | -14% | 5% | -5% | 0%
COc1cccc(-c2nc(CS(=O)(=O)CC(=O)N3CCN(c4ccccc4)CC3)c(C)o2)c1 | ? | nt | -28% | 0%
COc1ccc(Nc2ncnc3onc(-c4ccc(Cl)cc4)c23)cc1Cl | ? | 1% | -26% | -22%
COc1ccc(CCNC(=O)Cn2c(=O)nc(-c3ccccc3)c3cc(Cl)ccc32)cc1OC | -6% | nt | -27% | -10%
O=C(Cn1cc(/C=N/NC(=O)c2cccc3ccccc23)c2ccccc21)Nc1ccc(F)cc1 | 1.6µM* | -1% | 7% | ?
COc1cccc(NC(=O)CSc2cc(C)[nH]c(=O)n2)c1 | 14% | 2% | -3% | 0%
COc1cc(NC(=O)NC(C)c2c(-n3cccc3)sc3c2CCCC3)cc(OC)c1OC (centres undefined) | 11µM* | nt | 1% | -1%
COc1ccc(N/N=C(/N=Nc2nc(C)cc(=O)[nH]2)c2ccccc2)cc1 | ? | 0% | 4µM* | -2%
O=S1(=O)CC(O)C(N2CCCCC2)C1 (centres undefined) | 10% | 4% | 0% | 11µM*
CC1(C(=O)NCc2ccccc2)Cc2c(-c3ccc4c(c3)OCO4)ccnc2O1 (centres undefined) | 2.8µM* | 10% | -25% | 4%
Cc1cccc(/C=C/c2onc(C)c2S(=O)(=O)N2CCC(C(=O)N3CCC(C)CC3)CC2)c1 | 2.8µM*! | 1% | -4% | 0%
O=S(=O)(Nc1ccccc1-c1ccccc1)c1ccccc1 | 6.3µM* | 12% | 2% | nt
CN1CCN(c2nc(-c3ccc(Br)cc3)nnc2-c2ccccc2)CC1 | 8.9µM* | 25% | -2% | -1%
